The supplement of paper PMC10849652
Of roughly 8,800 targets only a part is listed; those with a hit were picked by preference. About 0.5% of all pairs of compound and target were hits.

Compound: NCC(=O)Nc1ccc(-n2nc(C(F)(F)F)cc2-c2ccc3c(ccc4ccccc43)c2)cc1
Experiment: log2 fold change, soluble protein after heating vs DMSO (PISA); higher = thermal stabilisation; K562 lysate, 10 uM; active = over 0.2 and 3.5 SD of the protein, either way, in both replicates (recomputed)
Method in brief: (§1)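 Quantification was by TMTpro 16plex LC-MS/MS with equalised channel sums, applied to the supernatant after 21,000xg for 90 min. Samples were crude K562 extract at 1 mg/mL protein in PBS pH 7.4 with 1 mM MgCl2, treated with 10 μM compound for 30 min, heated for 3 min across 48°C-58°C, pooled and brought to 0.5% NP-40 at 4°C. Values are log-two fold changes in thermal stability relative to solvent controls, from duplicates.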

Chain of UniProt Q9Y5T5 (Q9Y5T5 whole entry, looked up): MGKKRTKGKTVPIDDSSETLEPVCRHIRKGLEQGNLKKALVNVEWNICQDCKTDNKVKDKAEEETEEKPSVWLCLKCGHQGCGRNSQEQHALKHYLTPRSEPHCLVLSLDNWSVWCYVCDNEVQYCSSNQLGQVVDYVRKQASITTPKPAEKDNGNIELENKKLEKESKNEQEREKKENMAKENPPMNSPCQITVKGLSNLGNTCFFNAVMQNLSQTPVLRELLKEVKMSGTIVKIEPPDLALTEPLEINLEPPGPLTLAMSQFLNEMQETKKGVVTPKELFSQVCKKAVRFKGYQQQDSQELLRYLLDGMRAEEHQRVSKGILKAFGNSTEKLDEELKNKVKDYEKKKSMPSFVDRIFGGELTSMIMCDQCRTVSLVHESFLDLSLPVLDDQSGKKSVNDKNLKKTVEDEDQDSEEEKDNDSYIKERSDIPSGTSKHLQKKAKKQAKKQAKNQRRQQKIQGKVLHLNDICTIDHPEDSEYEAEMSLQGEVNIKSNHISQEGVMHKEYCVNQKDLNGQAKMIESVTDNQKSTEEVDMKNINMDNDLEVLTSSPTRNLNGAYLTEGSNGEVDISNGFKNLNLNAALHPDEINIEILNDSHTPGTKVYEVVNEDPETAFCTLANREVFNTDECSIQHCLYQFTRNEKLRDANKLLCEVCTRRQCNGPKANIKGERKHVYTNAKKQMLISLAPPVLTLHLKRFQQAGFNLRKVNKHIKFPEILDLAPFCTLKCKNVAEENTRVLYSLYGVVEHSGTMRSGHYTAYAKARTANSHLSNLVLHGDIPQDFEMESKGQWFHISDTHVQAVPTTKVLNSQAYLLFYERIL
Chain of UniProt Q9NUA8 (Q9NUA8 whole entry, looked up): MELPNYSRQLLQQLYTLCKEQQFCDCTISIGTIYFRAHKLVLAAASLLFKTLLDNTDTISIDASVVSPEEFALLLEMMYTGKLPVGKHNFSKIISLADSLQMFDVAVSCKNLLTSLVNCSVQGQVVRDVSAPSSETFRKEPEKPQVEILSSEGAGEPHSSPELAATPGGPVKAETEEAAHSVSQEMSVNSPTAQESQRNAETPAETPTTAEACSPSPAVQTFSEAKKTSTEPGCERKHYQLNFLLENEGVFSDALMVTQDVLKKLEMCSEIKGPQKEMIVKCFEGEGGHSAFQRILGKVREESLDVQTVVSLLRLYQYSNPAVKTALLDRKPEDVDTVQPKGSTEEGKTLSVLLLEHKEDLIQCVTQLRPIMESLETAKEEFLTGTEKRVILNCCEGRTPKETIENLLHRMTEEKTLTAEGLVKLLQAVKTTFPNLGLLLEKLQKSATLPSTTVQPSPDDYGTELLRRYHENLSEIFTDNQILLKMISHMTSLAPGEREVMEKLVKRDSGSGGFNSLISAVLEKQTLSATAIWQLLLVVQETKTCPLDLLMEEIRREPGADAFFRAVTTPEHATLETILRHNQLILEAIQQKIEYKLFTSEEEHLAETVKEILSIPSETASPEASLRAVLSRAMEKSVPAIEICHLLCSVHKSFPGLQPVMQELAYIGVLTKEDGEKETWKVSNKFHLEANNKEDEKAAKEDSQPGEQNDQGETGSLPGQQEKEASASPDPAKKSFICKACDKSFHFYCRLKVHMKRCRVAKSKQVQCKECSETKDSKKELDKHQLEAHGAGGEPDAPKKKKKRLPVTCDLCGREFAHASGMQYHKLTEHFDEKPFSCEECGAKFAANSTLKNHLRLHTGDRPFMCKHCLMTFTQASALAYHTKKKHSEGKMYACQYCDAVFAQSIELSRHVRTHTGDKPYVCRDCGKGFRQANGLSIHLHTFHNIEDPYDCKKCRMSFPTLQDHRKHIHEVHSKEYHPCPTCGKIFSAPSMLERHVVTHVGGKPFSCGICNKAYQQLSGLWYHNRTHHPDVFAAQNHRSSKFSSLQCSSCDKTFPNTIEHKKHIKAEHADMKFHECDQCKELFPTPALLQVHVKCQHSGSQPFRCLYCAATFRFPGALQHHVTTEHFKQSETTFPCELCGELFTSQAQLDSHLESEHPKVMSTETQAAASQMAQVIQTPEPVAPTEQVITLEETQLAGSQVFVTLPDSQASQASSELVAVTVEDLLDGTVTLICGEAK
Chain of UniProt Q6PHR2 (Q6PHR2 whole entry, looked up): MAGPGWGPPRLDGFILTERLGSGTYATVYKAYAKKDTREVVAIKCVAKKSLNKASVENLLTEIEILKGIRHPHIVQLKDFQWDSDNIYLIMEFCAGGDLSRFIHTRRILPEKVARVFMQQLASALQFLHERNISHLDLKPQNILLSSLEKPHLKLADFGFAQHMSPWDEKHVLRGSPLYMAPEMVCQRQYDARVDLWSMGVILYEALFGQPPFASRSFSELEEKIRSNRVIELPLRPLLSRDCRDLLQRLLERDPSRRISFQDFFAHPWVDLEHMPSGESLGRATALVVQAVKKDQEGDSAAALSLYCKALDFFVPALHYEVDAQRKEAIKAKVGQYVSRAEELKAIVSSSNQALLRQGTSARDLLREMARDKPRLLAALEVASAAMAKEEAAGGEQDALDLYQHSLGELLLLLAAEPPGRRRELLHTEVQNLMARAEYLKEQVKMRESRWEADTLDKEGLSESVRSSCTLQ
Chain of UniProt Q9H6S0 (Q9H6S0 whole entry, looked up): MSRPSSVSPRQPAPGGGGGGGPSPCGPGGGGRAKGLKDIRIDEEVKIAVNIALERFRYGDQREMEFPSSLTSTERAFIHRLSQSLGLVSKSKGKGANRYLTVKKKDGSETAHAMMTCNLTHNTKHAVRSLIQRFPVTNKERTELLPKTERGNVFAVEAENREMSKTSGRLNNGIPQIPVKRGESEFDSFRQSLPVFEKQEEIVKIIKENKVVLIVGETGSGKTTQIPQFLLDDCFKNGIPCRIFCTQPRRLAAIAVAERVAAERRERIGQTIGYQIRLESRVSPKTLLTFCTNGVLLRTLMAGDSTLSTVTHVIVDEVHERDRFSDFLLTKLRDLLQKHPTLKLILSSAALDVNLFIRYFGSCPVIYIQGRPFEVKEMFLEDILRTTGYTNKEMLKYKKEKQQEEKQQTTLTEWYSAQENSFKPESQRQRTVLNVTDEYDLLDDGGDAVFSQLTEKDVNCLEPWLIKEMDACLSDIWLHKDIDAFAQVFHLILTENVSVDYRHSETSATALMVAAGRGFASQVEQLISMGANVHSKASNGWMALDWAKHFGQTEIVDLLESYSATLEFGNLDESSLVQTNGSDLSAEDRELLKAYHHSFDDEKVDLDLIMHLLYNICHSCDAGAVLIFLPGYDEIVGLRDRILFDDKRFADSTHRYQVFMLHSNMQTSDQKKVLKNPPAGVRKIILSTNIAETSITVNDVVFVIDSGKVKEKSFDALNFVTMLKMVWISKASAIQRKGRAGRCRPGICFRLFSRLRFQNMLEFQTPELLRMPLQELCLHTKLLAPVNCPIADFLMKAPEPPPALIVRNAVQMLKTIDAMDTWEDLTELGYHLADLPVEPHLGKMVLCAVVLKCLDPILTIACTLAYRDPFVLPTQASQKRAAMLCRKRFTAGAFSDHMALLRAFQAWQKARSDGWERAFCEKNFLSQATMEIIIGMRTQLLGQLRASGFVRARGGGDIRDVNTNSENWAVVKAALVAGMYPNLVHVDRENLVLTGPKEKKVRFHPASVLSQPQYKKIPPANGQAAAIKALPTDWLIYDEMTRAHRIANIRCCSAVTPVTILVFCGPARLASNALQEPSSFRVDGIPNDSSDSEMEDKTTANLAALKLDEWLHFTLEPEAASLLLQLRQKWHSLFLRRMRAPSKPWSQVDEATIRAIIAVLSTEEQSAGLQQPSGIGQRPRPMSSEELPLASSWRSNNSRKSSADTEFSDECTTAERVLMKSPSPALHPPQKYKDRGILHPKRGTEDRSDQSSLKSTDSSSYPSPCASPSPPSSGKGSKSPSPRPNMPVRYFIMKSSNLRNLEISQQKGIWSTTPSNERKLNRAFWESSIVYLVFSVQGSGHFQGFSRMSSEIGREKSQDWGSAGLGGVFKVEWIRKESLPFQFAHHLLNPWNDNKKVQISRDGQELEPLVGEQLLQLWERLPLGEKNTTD
Chain of UniProt O00258 (O00258 whole entry, looked up): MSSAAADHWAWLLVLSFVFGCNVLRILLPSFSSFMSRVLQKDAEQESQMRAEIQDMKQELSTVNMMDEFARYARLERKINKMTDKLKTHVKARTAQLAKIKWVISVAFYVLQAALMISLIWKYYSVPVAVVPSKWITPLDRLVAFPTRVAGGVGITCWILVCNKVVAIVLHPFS
Chain of UniProt Q9UN37 (Q9UN37 whole entry, looked up): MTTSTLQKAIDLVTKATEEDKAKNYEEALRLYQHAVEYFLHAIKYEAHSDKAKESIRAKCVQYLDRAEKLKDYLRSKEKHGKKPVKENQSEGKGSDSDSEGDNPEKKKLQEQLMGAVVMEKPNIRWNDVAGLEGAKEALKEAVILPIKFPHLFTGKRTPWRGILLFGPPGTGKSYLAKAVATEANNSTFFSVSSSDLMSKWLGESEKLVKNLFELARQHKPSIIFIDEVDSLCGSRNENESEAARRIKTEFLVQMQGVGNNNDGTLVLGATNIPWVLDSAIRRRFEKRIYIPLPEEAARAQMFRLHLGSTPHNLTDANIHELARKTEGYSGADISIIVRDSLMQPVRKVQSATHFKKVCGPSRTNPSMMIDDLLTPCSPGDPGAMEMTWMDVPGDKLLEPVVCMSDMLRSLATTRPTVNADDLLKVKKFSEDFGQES
Chain of UniProt Q15906 (Q15906 whole entry, looked up): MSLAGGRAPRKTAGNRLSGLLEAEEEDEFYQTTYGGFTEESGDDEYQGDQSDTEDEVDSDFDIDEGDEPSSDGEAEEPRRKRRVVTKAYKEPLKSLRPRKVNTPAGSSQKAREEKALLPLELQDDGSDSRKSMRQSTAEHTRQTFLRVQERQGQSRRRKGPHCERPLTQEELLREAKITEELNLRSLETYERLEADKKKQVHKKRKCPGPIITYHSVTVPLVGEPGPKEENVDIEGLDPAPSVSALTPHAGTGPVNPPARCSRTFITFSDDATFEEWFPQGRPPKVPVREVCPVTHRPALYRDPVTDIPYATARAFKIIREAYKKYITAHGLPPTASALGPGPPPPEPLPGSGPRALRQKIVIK

Row | Target | log2 fold change
1 | ZMYM2 (UniProt Q9UBW7) | -0.125 (inactive)
2 | WRB (UniProt O00258) | 0.082 (inactive)
3 | ULK3 isoform 4 (UniProt Q6PHR2) | -0.102 (inactive)
4 | YES1 (UniProt P07947) | 0.09 (inactive)
5 | WDR41 (UniProt Q9HAD4) | -0.017 (inactive)
6 | WEE1 (UniProt P30291) | 0.023 (inactive)
7 | ZBTB40 (UniProt Q9NUA8) | 0.073 (inactive)
8 | ZBTB33 (UniProt Q86T24) | 0.061 (inactive)
9 | WDR45 isoform 2 (UniProt Q9Y484) | 0.018 (inactive)
10 | ZFYVE19 (UniProt Q96K21) | 0.026 (inactive)
11 | VPS72 (UniProt Q15906) | 0.11 (inactive)
12 | VPS39 (UniProt Q96JC1) | 0.009 (inactive)
13 | VANGL1 (UniProt Q8TAA9) | -0.04 (inactive)
14 | YTHDC2 (UniProt Q9H6S0) | 0.061 (inactive)
15 | ZMAT2 (UniProt Q96NC0) | 0.033 (inactive)
16 | VPS28 (UniProt Q9UK41) | 0.03 (inactive)
17 | WDR20 isoform 7 (UniProt Q8TBZ3) | 0.01 (inactive)
18 | WDR62 isoform 4 (UniProt O43379) | 0.045 (inactive)
19 | WAC (UniProt Q9BTA9) | 0.011 (inactive)
20 | ZNF845 (UniProt Q96IR2) | -0.074 (inactive)
21 | USP22 (UniProt Q9UPT9) | -0.069 (inactive)
22 | USE1 (UniProt Q9NZ43) | -0.113 (inactive)
23 | YWHAQ (UniProt P27348) | -0.047 (inactive)
24 | XPOT (UniProt O43592) | -0.012 (inactive)
25 | VRK2 (UniProt Q86Y07) | -0.158 (inactive)
26 | VPS4A (UniProt Q9UN37) | -0.026 (inactive)
27 | USP16 (UniProt Q9Y5T5) | 0.019 (inactive)
28 | WDR6 (UniProt Q9NNW5) | 0.012 (inactive)
29 | VAC14 (UniProt Q08AM6) | -0.02 (inactive)
30 | URGCP (UniProt Q8TCY9) | 0 (inactive)

Compound: O=C(CCCCCCC(=O)Nc1ccccc1)NO [vorinostat]
Experiment: as above
Method in brief: as §1

Row | Target | log2 fold change
31 | ZMYM2 (UniProt Q9UBW7) | -0.609 (active)
32 | WRB (UniProt O00258) | 0.131 (inactive)
33 | ULK3 isoform 4 (UniProt Q6PHR2) | -0.05 (inactive)
34 | YES1 (UniProt P07947) | -0.067 (inactive)
35 | WDR41 (UniProt Q9HAD4) | -0.284 (active)
36 | WEE1 (UniProt P30291) | -0.52 (active)
37 | ZBTB40 (UniProt Q9NUA8) | -0.118 (inactive)
38 | ZBTB33 (UniProt Q86T24) | 0.103 (inactive)
39 | WDR45 isoform 2 (UniProt Q9Y484) | 0.025 (inactive)
40 | ZFYVE19 (UniProt Q96K21) | 0.105 (inactive)
41 | VPS72 (UniProt Q15906) | -0.401 (active)
42 | VPS39 (UniProt Q96JC1) | -0.194 (inactive)
43 | VANGL1 (UniProt Q8TAA9) | 0.085 (inactive)
44 | YTHDC2 (UniProt Q9H6S0) | -0.231 (active)
45 | ZMAT2 (UniProt Q96NC0) | 0.188 (inactive)
46 | VPS28 (UniProt Q9UK41) | -0.37 (active)
47 | WDR20 isoform 7 (UniProt Q8TBZ3) | 0.009 (inactive)
48 | WDR62 isoform 4 (UniProt O43379) | -0.423 (active)
49 | WAC (UniProt Q9BTA9) | -0.309 (active)
50 | ZNF845 (UniProt Q96IR2) | -0.297 (inactive)
51 | USP22 (UniProt Q9UPT9) | -0.323 (active)
52 | USE1 (UniProt Q9NZ43) | -0.029 (inactive)
53 | YWHAQ (UniProt P27348) | -0.052 (inactive)
54 | XPOT (UniProt O43592) | -0.656 (active)
55 | VRK2 (UniProt Q86Y07) | -0.166 (inactive)
56 | VPS4A (UniProt Q9UN37) | -0.356 (active)
57 | USP16 (UniProt Q9Y5T5) | -0.272 (active)
58 | WDR6 (UniProt Q9NNW5) | -0.321 (active)
59 | VAC14 (UniProt Q08AM6) | -0.229 (active)
